{"source": "PubChem BioAssay", "data": [{"assay": "compound effects on multiple myeloma cell viability – MM1S, calcein-AM fluorescence, 48 h, basal, profiling panel (AID 1165); also: test concentration not given here", "conditions": "higher = more signal", "values": [{"molecule": "O=C1N(Cc2ccccc2)c2ccccc2C[C@@]12COC(c1ccc(OCCCO)cc1)=N2", "z-score": -2.94}, {"molecule": "COc1ccc([Si](C)(C)[C@H]2[C@H](CC(=O)N3Cc4ccccc4C[C@H]3CO)O[C@@]3(C(=O)N(c4ccccc4)c4ccccc43)[C@@H]2C)cc1", "z-score": -2.67}, {"molecule": "C=C(COC)/C(=C/C[C@@H](OC(C)=O)c1ccccc1OCCO)c1cnc2ccccc2c1", "z-score": -2.48}, {"molecule": "O=C(NCc1ccccc1)[C@@H]1c2ccccc2C(=O)N(Cc2cc(C(F)(F)F)cc(C(F)(F)F)c2)[C@H]1c1ccc(CO)cc1", "z-score": 0.635}, {"molecule": "COCCOC(=O)N1C(=O)[C@@]2(c3cc(C#CCNC(N)=O)ccc31)[C@H](C(=O)Nc1nc3ccccc3s1)[C@H]1C(=O)O[C@H](c3ccccc3)[C@H](c3ccccc3)N1[C@@H]2c1ccccc1OCCO", "z-score": 0.223}, {"molecule": "CC=CC(O)C1C=CC2C(=O)NC(=O)C2N1Nc1ccc(Cl)cc1Cl", "note": "(stereo not given)", "z-score": -0.866}, {"molecule": "CCCCN1CC=CC23O[C@@H]4/C=C\\CCCOC(=O)C4[C@H]2C(=O)N(C(CO)C(C)C)[C@@H]3C1=O", "note": "(stereo not given in full)", "z-score": 0.201}, {"molecule": "COc1ccc([Si](C)(C)[C@H]2[C@H](CC(=O)N3Cc4ccccc4C[C@H]3CO)O[C@@]3(C(=O)N(C)c4c(Br)cc(C)cc43)[C@@H]2C)cc1", "z-score": -2.71}, {"molecule": "CC(C)(C)N1CC=CC23O[C@@H]4/C=C\\CCCOC(=O)C4[C@H]2C(=O)N(CCCCCO)[C@@H]3C1=O", "note": "(stereo not given in full)", "z-score": 1.59}, {"molecule": "C=C(CCCC)/C(=C/C[C@H](OC(=O)c1ccncc1)c1ccccc1OCCO)c1cc(C(=O)OC)ccc1OC", "z-score": -3.29}, {"molecule": "COc1ccc(C(=O)Nc2ccc(CN3C(=O)[C@@]4(O[C@@H](CCn5cc(CCO)nn5)[C@H]([Si](C)(C)c5ccc(OC)cc5)[C@H]4C)c4ccccc43)cc2)cc1", "z-score": -2.68}, {"molecule": "C#CCN1[C@@H](Cc2ccccc2)C(=O)O[C@H](Cc2ccccc2)[C@@H]1/C=C/C1CC1", "z-score": -2}, {"molecule": "O=C1C=C(c2ccccc2)C(=O)C2=C1CC([C@H]1Oc3ccccc3S(=O)(=O)N3CCC[C@@H]13)=CC2", "z-score": -3.2}, {"molecule": "COC(=O)[C@@]1(Cc2ccccc2)[C@H]2c3cc(C(=O)N4CCCC4)n(Cc4ccc(OC)c(OC)c4)c3C[C@H]2CN1C(=O)c1ccccc1", "z-score": -0.571}, {"molecule": "O=C1c2ccccc2[C@@]2(Cc3ccccc3N(Cc3ccccc3)C2=O)[C@H](c2ccc(CO)cc2)N1Cc1ccccc1Cl", "z-score": -0.411}, {"molecule": "C=C(CCCC)C(=O)CC[C@@H](OC(=O)c1ccccc1-c1ccccc1C(=O)O)c1ccccc1OCCO", "z-score": -3.39}, {"molecule": "COC(=O)C1(Cc2ccccc2)C=C2C(=C(C)C(=O)C2C)CN1", "note": "(stereo not given)", "z-score": 0.232}, {"molecule": "CC[C@@H]1C=C(C(=O)O)[C@H](c2ccc(OC)cc2)N1S(=O)(=O)c1ccc(C)cc1", "z-score": 0.107}, {"molecule": "COc1ccc([Si](C)(C)[C@@H]2[C@@H](CC(=O)N(CCO)Cc3ccccc3)O[C@]3(C(=O)N(Cc4ccc(I)cc4)c4ccccc43)[C@H]2C)cc1", "z-score": -2.54}, {"molecule": "COc1ccc([Si](C)(C)[C@@H]2[C@@H](CC(=O)N3CCC[C@H]3CO)O[C@]3(C(=O)N(Cc4cccc(N5CCCCC5=O)c4)c4ccccc43)[C@H]2C)cc1", "z-score": -2.81}, {"molecule": "CCOC(=O)C[C@H]1[C@H](OC(=O)Cc2ccc3c(c2)OCO3)[C@@H](NC(=O)c2ccc3ccccc3n2)c2cc(OCCCO)ccc2N1C(=O)Cc1ccc(OC)cc1", "z-score": 0.406}, {"molecule": "O=C1[C@H]2C=C(I)[C@H](C[C@@H]2OCCCCCCO)[C@@]12CO2", "z-score": -1.22}, {"molecule": "C=C(CCCC)/C(=C/C[C@H](OC(C)=O)c1cccc(OCCO)c1)c1cnc2ccccc2c1", "z-score": -3.13}, {"molecule": "O=C(NC1CC1)[C@@H]1c2ccccc2C(=O)N(CC23CC4CC(CC(C4)C2)C3)[C@H]1c1ccc(CO)cc1", "z-score": 0.0732}, {"molecule": "C=CC[C@@]12N=C(c3ccc(OCCCO)cc3)O[C@@H]1c1ccccc1N(CCC)C2=O", "z-score": -1.79}, {"molecule": "C=CCOC(=O)[C@@H]1[C@H]2C(=O)O[C@H](c3ccccc3)[C@H](c3ccccc3)N2[C@H](c2ccc(OCCOC(=O)[C@H]3C[C@H]4C(=O)NCC(=O)N4[C@H]3c3cccc(OCCO)c3)cc2)[C@@]12C(=O)Nc1ccc(I)cc12", "z-score": 0.464}, {"molecule": "COC(=O)C(CC#Cc1ccc2c(c1)[C@]1(C(=O)N2)[C@H](C(=O)N2CCc3cc(OC)c(OC)cc3C2)[C@H]2C(=O)O[C@H](c3ccccc3)[C@H](c3ccccc3)N2[C@@H]1c1ccccc1OCCO)C(=O)OC", "z-score": -0.151}, {"molecule": "C=CCOC(=O)[C@@H]1[C@H]2C(=O)O[C@H](c3ccccc3)[C@H](c3ccccc3)N2[C@H](c2ccc(OCCOC(=O)[C@H]3C[C@H]4C(=O)N[C@@H](CCCCN(C)C)C(=O)N4[C@H]3c3ccc(O)cc3)cc2)[C@@]12C(=O)Nc1ccc(I)cc12", "z-score": -0.644}, {"molecule": "COc1ccc([Si](C)(C)[C@@H]2[C@@H](CC(=O)N3CCC[C@H]3CO)O[C@]3(C(=O)N(Cc4ccc(N5CCOC5=O)cc4)c4ccccc43)[C@H]2C)cc1", "z-score": -2.64}, {"molecule": "CC1CC/C=C\\[C@H]2OC34C=CCN(c5ccc6ccccc6c5)C(=O)[C@H]3N(C(C)CO)C(=O)[C@@H]4C2C(=O)O1", "note": "(stereo not given in full)", "z-score": 1.6}, {"molecule": "CCCCCCc1nc(-c2ccc(-c3ccc(Cl)c(Cl)c3)o2)cc2c1[Si](C(C)C)(C(C)C)OC2", "z-score": -3}, {"molecule": "CCOC(=O)C1=CC[C@@H](c2ccccc2)N(S(=O)(=O)c2ccc(C)cc2)[C@H]1c1ccccc1I", "z-score": -0.676}, {"molecule": "COC(=O)[C@]1(Cc2ccccc2)N=C(c2ccc(OCCCO)cc2)O[C@@H]1c1ccccc1CN=[N+]=[N-]", "z-score": -3.55}, {"molecule": "CC(C)=CCCC=C(C)C(O)C1C=CC2C(=O)N(c3ccccc3)C(=O)C2N1Nc1ccc(C#N)cc1", "note": "(stereo not given)", "z-score": -1.65}, {"molecule": "CCOC(=O)C[C@H]1[C@H](OC(=O)c2ccccc2-c2ccccc2)[C@@H](NC(=O)C2CCCCC2)c2cc(OCCCO)ccc2N1C(=O)c1ccc2ccccc2n1", "z-score": -0.742}]}]}
